Only some compounds are listed: those with a hit (about 3.1% of all), similar ones and a draw of the others.
BRCA1 expr up: BRCA1 expression activation. MCF7-BRCA1-FFLuc reporter, luminescence, 48 h; response scale: scaled: vehicle 0%, 10 µM genistein 100%. Potency, µM (top dose mostly 46.1 µM), actives largely listed as activators. hit rate 1.1% among 380,000. AID 624202; note: nearly all actives have a fitted effect of over 80% in size
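First, MCF7-BRCA1-FFLuc cells (2000/well) attach for 2 h; next, compounds are pin-added and incubated 48 h at 37 °C; finally, luciferase reagent is added and luminescence read after 15 min.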
ELG1 DNA repair: ELG1-dependent DNA repair inhibition; HEK293T ELG1-luciferase reporter, luminescence, 16 h; DNA damage induced by 5-fluorouridine; Potency, µM (doses to about 46.1 µM), most hits filed as inhibitors; hit rate 2.3% among 330,000; AID 504467; note: nearly all actives have a fitted effect of over 55% in size
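DMSO vehicle served as the neutral condition. Each well held 2,000 cells given 5-fluorouridine plus compound; after 16 hr at 37 °C/5% CO2, ONE-Glo was added and luciferase measured 30 min later.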
IL-2 act: activates IL-2 in a cell-based reporter assay | IL-2 activation reporter assay, cell-based qHTS; stimulated with anti-CD3/CD4/CD28 beads; in transgenic mouse T cells | activation, % (series mostly up to about 46 µM) | hit rate 0.065% among 360,000; in the data active = activation above about 50%; inconclusive = mostly about 30% to 49%
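Readout is EGFP and DsRed signal by fluorescent plate cytometry after 18 h at 37 degrees C. Transgenic mouse T cells (750/well) received compound for 60 min before bead stimulation (anti-CD3, anti-CD4, anti-CD28); memory T cells served as non-tolerant control.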
Nrf2 ARE act: Nrf2 pathway activation. AID 624171. hit rate 0.31% among 410,000. Potency, µM (highest dose often 46.1 µM), usual class: activators. AREc32 ARE-luciferase reporter (MCF7-derived line), luminescence, 24 h; note: nearly all actives have a fitted effect of over 65% in size
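Cells of the AREc32 ARE-luciferase line are plated in OPTI-MEM containing 5% FBS and left overnight at 37 deg C. Compounds are pinned in, incubation continues 24 hr, and firefly luciferase signal is then measured.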
Large screens that a line does not name were inactive. Unless noted, calls come from the whole dose curve; as a rule, active = well fitted curve in the direction sought with a large enough effect; inconclusive = small, poorly fitted or top-dose-only effect, or another doubt; inactive = no such curve, though single readings can be large; an effect the other way counts as inactive or inconclusive.

C[n+]1c2ccccc2nc2ccc(NCCO)cc21	ELG1 DNA repair 8.2µM
O=C(c1ccccc1)C(CN1CCCC1)c1ccccc1 (stereo not given)	ELG1 DNA repair 18µM, Nrf2 ARE act inconclusive
Cc1ccc(C(C#N)=Cc2ccc3c(c2)OCO3)cc1	BRCA1 expr up inconclusive (no result: ELG1 DNA repair)
CC(=O)c1ccc2c(c1)C1C(Cl)C(Sc3ccccc3[N+](=O)[O-])CC1C(c1ccccc1)N2 (stereo not given)	ELG1 DNA repair inconclusive
Clc1cccc(Cl)c1Cn1nnc(N2CCCC2)n1	BRCA1 expr up 11µM, ELG1 DNA repair inconclusive
Cc1ccc(-c2nc(CN3C(=O)CN=C(c4ccccc4Cl)c4cc(Cl)ccc43)c(C)o2)cc1	none (no result: BRCA1 expr up, ELG1 DNA repair, IL-2 act)
O=C(COc1ccccc1)N1CCN(CCN2C(=O)c3cccc4cccc(c34)C2=O)CC1	none
CC(C)(C)n1ncc2c(=O)n(Cc3cccc(Cn4cnc5c(cnn5C(C)(C)C)c4=O)c3F)cnc21	ELG1 DNA repair 8.2µM
CCCCn1c(O)c(/C=N/N2CCOCC2)c(=O)[nH]c1=S	none
CCCCN1C(=O)NC(=O)C2(Cc3c(nc4ccccn4c3=O)N3CCc4ccccc4C32)C1=O (stereo not given)	ELG1 DNA repair inconclusive, Nrf2 ARE act inconclusive
Cc1c(C(=O)N2CCC3(CC2)OCCO3)sc2ncnc(N3CCN(c4ccccn4)CC3)c12	ELG1 DNA repair 3.7µM
CN1CCN(c2ccc([N+](=O)[O-])c3no[n+]([O-])c23)CC1	ELG1 DNA repair 3.3µM
NC(=O)c1cn(C2OC(CO)C(O)C2O)c2ncnc(N)c12 (stereo not given)	BRCA1 expr up inconclusive, ELG1 DNA repair 0.1µM
COC(=O)C1CN(C#N)N(c2ccc(Cl)cc2)C12c1ccccc1-c1ccccc12 (stereo not given)	ELG1 DNA repair 5.8µM
COc1ccccc1OP(=O)(Nc1ccc(Br)cc1)Oc1ccccc1OC	ELG1 DNA repair inconclusive
Cc1cc2c(cc(C(=O)N3CCC(C(=O)NC4CCCC4)CC3)n2Cc2c(F)cccc2Cl)o1	ELG1 DNA repair 23µM
C[C@H]1COC(=O)[C@H](Cc2ccc(F)cc2)CC/C=C/C[C@@H](CC(=O)N(CCO)Cc2ccccc2)C(=O)N1	ELG1 DNA repair inconclusive
O=C(c1cc(-c2cccc(Cl)c2)on1)N1CCOCC1	BRCA1 expr up 10µM, ELG1 DNA repair inconclusive
CN1CCN(c2ncnc3ccc(Br)cc23)CC1	ELG1 DNA repair 9.2µM
NC1=C(Br)C(=O)c2ccccc2C1=O	ELG1 DNA repair 23µM
CC(=O)c1ccc2c(c1)C1C(Cl)C(Sc3ccccc3[N+](=O)[O-])CC1C(c1ccccc1[N+](=O)[O-])N2 (stereo not given)	ELG1 DNA repair 4.1µM
COc1cc(OC)cc(-c2sc3ccc(OC)cc3c2-c2ccc(OCCN3CCOCC3)cc2)c1	ELG1 DNA repair 6.5µM
C[C@@H]1O[C@@H](O[C@H]2C[C@@H](O)[C@]3(CO)[C@@H]4C(CC[C@]3(O)C2)[C@@]2(O)CC[C@H](C3COC(=O)C3)[C@@]2(C)C[C@H]4O)[C@H](O)[C@H](O)[C@H]1O (stereo not given in full)	ELG1 DNA repair 1.8µM
C[C@@H]1O[C@@H](O[C@@H]2C=C3CC[C@@H]4[C@@H](CC[C@]5(C)[C@H](c6ccc(=O)oc6)CC[C@@]45O)[C@@]3(C)CC2)[C@H](O)[C@H](O)[C@H]1O	none (no result: ELG1 DNA repair, IL-2 act, Nrf2 ARE act)
O=C(c1cncc(Br)c1)N1CCN(S(=O)(=O)c2ccc3ccccc3c2)CC1	ELG1 DNA repair inconclusive
[Hg+][c]1ccccc1	none (no result: ELG1 DNA repair, IL-2 act, Nrf2 ARE act)
OCCNc1c2c(nc3ccccc13)CCCC2	none
CC(C)(C)NC(=O)N1c2ccccc2Sc2ccccc21	ELG1 DNA repair inconclusive
Cc1ccc(NS(=O)(=O)c2c(F)cc(F)c(Cl)c2F)cc1S(=O)(=O)N1CCOCC1	Nrf2 ARE act inconclusive
CCOC(=O)CCCc1cc[c]([Sb](=[O])([OH])[OH])cc1	none (no result: ELG1 DNA repair, IL-2 act, Nrf2 ARE act)
CNc1cccc(-c2ccc(N3CCN(C)CC3)nc2)n1	BRCA1 expr up inconclusive (no result: ELG1 DNA repair)
O=C1C(=O)c2ccccc2-c2ccccc21	ELG1 DNA repair 7.3µM
CCCCN1CCS(=O)(=O)N(Cc2ccccc2Br)CC(C(=O)OC)C1 (stereo not given)	ELG1 DNA repair inconclusive, Nrf2 ARE act inconclusive
O=C1C=CC2C3C(=O)N(c4ccccc4)C(=O)C3C1N2Cc1ccccc1 (stereo not given)	Nrf2 ARE act inconclusive (no result: ELG1 DNA repair)
CCN(CC)C(=O)c1ccc(NC(=O)CCn2nc(-c3ccc(Cl)cc3)c3ccccc3c2=O)cc1	none (no result: BRCA1 expr up, ELG1 DNA repair, IL-2 act)
O=C(C(=O)N1CCOCC1)c1cn(Cc2c(F)cccc2Cl)c2ccccc12	none
CN(C)S(=O)(=O)c1ccc(C(=O)NNc2nc(-c3ccccc3)c3cc(Br)ccc3n2)cc1	ELG1 DNA repair 23µM
Cc1sc2ncnc(SCC(=O)Nc3ccc(S(=O)(=O)N4CCOCC4)cc3)c2c1C	ELG1 DNA repair inconclusive
CN1CC=C(/C=C/c2ccc(-c3ccccc3)cc2)CC1	BRCA1 expr up 8.9µM, ELG1 DNA repair inconclusive
C[C@]12CCC3C(CC[C@H]4C[C@@H](O)CC[C@]34C)[C@H]1C=CC2=O (stereo not given in full)	ELG1 DNA repair inconclusive, Nrf2 ARE act 22µM
CNC(=O)O/N=C/C(C)(C)S(C)=O (stereo not given)	none (no result: ELG1 DNA repair, IL-2 act, Nrf2 ARE act)
CCCCCCn1c(O)c(C=Nc2ccccc2N2CCOCC2)c(=O)[nH]c1=S	IL-2 act 59
CNc1ccc2nc3ccccc3[n+](C)c2c1	ELG1 DNA repair 1.6µM
Cc1ccc(Cn2cccc(C(=O)Nc3ccc4c(c3)OCCO4)c2=O)cc1	none (no result: ELG1 DNA repair, IL-2 act)
COC(=O)C1=C(C)NC(C)=C(C(=O)OC)C1c1ccccc1[N+](=O)[O-]	ELG1 DNA repair 10µM
COc1ccc2[nH]c3c(c2c1)CCN1C(=O)C(CC(=O)NCc2cccc(C(F)(F)F)c2)C[C@H](C(=O)N2CCCCC2)[C@@]31C (stereo not given in full)	ELG1 DNA repair inconclusive
Cc1cccn2c(=O)c3c(nc12)N1CCc2ccccc2C1C1(C3)C(=O)NC(=O)N(C)C1=O (stereo not given)	ELG1 DNA repair 13µM
O=C(CNC(=O)c1ccc(Cl)cc1)Nc1ccc(Br)cc1C(=O)c1ccccc1	none
CN(N=O)c1cc(O)ccc1O	none (no result: ELG1 DNA repair, IL-2 act, Nrf2 ARE act)
O=C1c2cccc3cccc(c23)C(=O)N1CCN1CCN(C(=S)Nc2ccccc2)CC1	ELG1 DNA repair 16µM
COc1ccc(NP(=O)(Oc2ccccc2OC)Oc2ccccc2OC)cc1	ELG1 DNA repair 21µM
COc1ccc(/C=C/C2=CCN(C)CC2)cc1	BRCA1 expr up inconclusive, ELG1 DNA repair inconclusive
CC(C)(C)c1ccc(CSc2cnn(C(C)(C)C)c(=O)c2Cl)cc1	ELG1 DNA repair inconclusive
O=[N+]([O-])c1cc(C(F)(F)F)c(Cl)c([N+](=O)[O-])c1Nc1ncc(C(F)(F)F)cc1Cl	none (no result: ELG1 DNA repair, IL-2 act, Nrf2 ARE act)
COc1cccc(-c2sc3ccccc3c2-c2ccc(OCCN3CCOCC3)cc2)c1	none
O=C1C(=O)c2cccc3cccc1c23	none
CCN1CCN(CC(c2ccccc2)c2ccccc2)CC1	none

Bioassay records: PubChem BioAssay, National Center for Advancing Translational Sciences (NCATS)
